Compound activity deposited in PubChem BioAssay by The Scripps Research Institute Molecular Screening Center.
A selection: hits, their analogues and other compounds. The true share with any hit is near 3.4%.
GPR151 activ: activates the human receptor GPR151 | PathHunter beta-arrestin GPR151 cells, luminescence | 650,000 tested, 1% active | activation, % at 11.2 µM; in the data active means activation above about 4.9%;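 further: 0% = median of compound wells and 100% = cells with positive control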
Target sequence (Q8TDV0 whole entry, looked up): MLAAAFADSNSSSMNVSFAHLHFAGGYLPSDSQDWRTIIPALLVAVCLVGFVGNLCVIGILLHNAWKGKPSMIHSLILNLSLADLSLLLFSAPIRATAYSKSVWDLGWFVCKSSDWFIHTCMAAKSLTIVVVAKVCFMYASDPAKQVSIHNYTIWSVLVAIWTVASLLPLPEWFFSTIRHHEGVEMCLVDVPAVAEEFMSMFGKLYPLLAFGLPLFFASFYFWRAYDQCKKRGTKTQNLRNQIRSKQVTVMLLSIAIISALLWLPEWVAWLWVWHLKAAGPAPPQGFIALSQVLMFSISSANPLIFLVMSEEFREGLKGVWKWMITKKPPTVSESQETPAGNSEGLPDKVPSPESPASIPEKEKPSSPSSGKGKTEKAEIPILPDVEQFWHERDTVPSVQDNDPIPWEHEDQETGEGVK
TEAD-YAP block: TEAD-YAP interaction inhibition. 640,000 tested, 1.4% active. HEK-TIYL cells, TEAD-Gal4/YAP UAS-luciferase luminescence. AID 1259422. inhibition, % at 9.12 µM; in the data active means inhibition above about 32%;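 further: 0% = median of test compound wells and 100% = reference inhibitor wells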
MITF inh: blocks human microphthalmia-associated transcription factor; O75030; AlphaScreen MITF homodimerization, bead proximity signal; inhibition, % at 2.6 µM; 650,000 tested, 0.91% active; AID 1259374; in the data active means inhibition above about 50%;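 further: 0% = vehicle wells with protein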
FBW7 act: activators of human E3 ligase FBW7 | Q969H0 | AlphaScreen FBW7–phospho-cyclin E peptide binding, activator screen | normalized activity (activation), % at 26.1 µM | AID 1259310 | 650,000 tested, 0.13% active; in the data active means normalized activity above about 1.9%;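 further: purified mutant Fbw7 with reduced substrate affinity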
GPR151 confirm: confirmation of human GPR151 activators. AID 1508609. GPR151 PathHunter beta-arrestin cells, luminescence, 90 min; % of EA-reagent control over plate median. shares compounds with GPR151 activ. 6,700 tested, under 10 active. activation, % at 11.2 µM;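 active means mean percent activation across replicates above the confirmation screen cutoff of 4.91%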
GPR119 ag: counter-screen for GPR151 activators: effect on human GPR119. shares compounds with GPR151 activ. GPR119 PathHunter beta-arrestin cells, luminescence, 90 min; 0 = compound-well median, 100 = enzyme-acceptor control. activation, % at 11.2 µM. 6,700 tested, 0.3% active;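 active means mean percent activation in the counterscreen above 29.09%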;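 further: counterscreen on off-target GPR119 to flag nonselective hits from the GPR151 activator screen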
Numbers without * were called inactive; nt = no result shown.

SMILES	GPR151 activ	TEAD-YAP block	MITF inh	FBW7 act	GPR151 confirm	GPR119 ag
CC(=O)Nc1ccc(OCC(=O)Nc2ccc(C(C)C)cc2)cc1	3	1	6	0	nt	nt
Cc1nc2c(C(=O)NC3CCCC(C)C3C)cnn2c(C)c1Cc1cccc(Cl)c1 (stereo unspecified)	6.5*	2	6	0	0	4
COc1ccc(C(=O)NCc2nnc(SCC(=O)N3N=C(c4cccs4)CC3c3ccc(C)cc3)n2Cc2ccccc2)cc1 (stereo unspecified)	-2	7	7	0	nt	nt
CCCCNC(=O)/C(=C\c1cccc([N+](=O)[O-])c1)NC(=O)c1ccc(C)cc1	0	-12	-2	0	nt	nt
O=C1NC(NS(=O)(=O)c2ccccc2)(C(F)(F)F)C(=O)N1c1ccc(Cl)cc1 (stereo unspecified)	5.9*	4	-7	0	0	11
Cc1ccc(S(=O)(=O)N(CC(N)=O)Cc2cccc(C)c2)cc1	5.2*	5	6	0	2	11
CC(C)(C)OCC(O)CN1CCN(C(=O)c2ccccc2)CC1 (stereo unspecified)	-2	-12	43	0	nt	nt
O=C(Nc1ccc(Cl)cc1)c1cnn2cc(Br)cnc12	7.3*	-15	-8	0	0	-10
CCOc1cc(/C=C2/N=C(c3cccc(C)c3)OC2=O)ccc1OS(C)(=O)=O	13*	12	9	1	-1	-18
O=C(O)c1c(Cl)nc(Cl)c([N+](=O)[O-])c1Cl	0	15	6	0	nt	nt
Clc1ccccc1OCCN1CCNCC1	5.4*	7	3	0	1	9
Cc1nnsc1C(=O)N(C)c1ccccc1	8.2*	-2	-10	0	0	-3
FC(F)(F)c1cccc(CNc2nc(N3CCOCC3)nc3nc[nH]c23)c1	-2	-4	0	0	nt	nt
O=C(CSc1nccc(=O)[nH]1)Nc1nccs1	6.5*	-1	7	0	0	11
CCOC(=O)c1ccc2c(c1)sc(=NC(=O)C(C)(C)C)n2C	6.5*	61*	-16	0	0	0
C/C(CC(=O)NC12CC3CC(CC(C3)C1)C2)=N\NC(=O)c1ccncc1	-1	-7	-6	0	nt	nt
CCOc1ccc2nc(NN)sc2c1	-3	0	10	0	nt	nt
O=C(CN1CCC(N2CCCCC2)CC1)Nc1ccc2c(c1)OCCO2	2	-6	7	0	nt	nt
CCN(CC)C(=O)C1CCCN(Cc2cccc(C)c2)C1 (stereo unspecified)	0	0	24	0	nt	nt
CNC(=O)c1ccccc1Nc1cc(Nc2ncccn2)ncc1C(F)(F)F	-1	24	21	0	nt	nt
Cc1nc(-c2ccc(NC(=O)c3ccc(C)c(C)c3)cc2)cs1	-1	-64	2	0	nt	nt
COC(=O)C1=C(C)NC(=O)C1(NC(=O)c1ccc(OC)c(OC)c1)C(F)(F)F (stereo unspecified)	13*	0	-9	0	0	-5
CCN(CC)CCN1C(=O)c2ccccc2NC1c1ccc(Cl)cc1 (stereo unspecified)	7.6*	-1	1	0	1	18
CC(C)CCN1C(=O)C(C)(C)COc2cc(NC(=O)c3ccc4c(c3)OCO4)ccc21	5.6*	-10	9	0	3	2
COCCCNS(=O)(=O)c1ccc2[nH]c(=O)[nH]c2c1	6.0*	-6	-3	0	1	16
SMILES	GPR151 activ	TEAD-YAP block	MITF inh	FBW7 act	GPR151 confirm	GPR119 ag
O=C(CC1C(=O)NCCN1CCc1ccccc1)NCc1ccc(N2CCCC2=O)cc1 (stereo unspecified)	-1	6	9	0	nt	nt
Cc1ccc(O)c(C2=Nc3ccccc3N=C(c3cccc(Br)c3)C2)c1	0	-77	-7	0	nt	nt
COc1ccccc1C1(NC(=O)CCn2nc(C)cc2C)CCCC1	5.0*	8	-11	0	1	-3
O=C(CSc1nnc(NC(=O)Cc2ccc(F)cc2)s1)NCC1CCCO1 (stereo unspecified)	5.0*	10	4	1	0	11
Cc1ccc(NC(=O)CO/N=C(\N)c2nonc2N)cc1	5.9*	7	8	0	1	-6
O=C(COc1ccc(Cl)cc1)Nc1ccc(Cc2ccncc2)cc1	5.4*	-1	-5	0	-1	-13
Cc1cccc(N(CC(=O)N2CCN(c3ccccc3)CC2)S(=O)(=O)c2ccccc2)c1	5.8*	8	11	0	1	-3
Cc1cccc(-n2nnnc2SCC(=O)NN2C(=O)NC(C)(c3ccccc3)C2=O)c1 (stereo unspecified)	6.9*	8	-8	0	1	12
NS(=O)(=O)c1ccc(CCNC(=O)CN2C(=O)C3C4C=CC(C4)C3C2=O)cc1 (stereo unspecified)	8.1*	6	14	0	0	-11
O=c1[nH]c2ccc(S(=O)(=O)NCc3ccc(F)cc3)cc2[nH]c1=O	0	1	0	0	nt	nt
Cc1cc(C(=O)Nc2cc(Cl)ccc2O)on1	10*	-29	6	0	0	12
CC(=O)NC1=NC(=O)/C(=C/c2ccc(-c3ccc(C)c(Cl)c3)o2)S1	5.3*	-1	-6	0	1	7
Cc1nc2c(C(=O)NCc3ccccc3Cl)cnn2c(C)c1Cc1cccc(Cl)c1	5.3*	2	-1	0	-1	-3
O=C(NCCCSc1ccc(Br)cc1)Nc1ncccn1	5.2*	10	8	0	1	7
O=C1COc2ccc(C(=O)N3CCC4(CC3)NC(=O)c3ccccc3O4)cc2N1	2	-13	-6	0	nt	nt
Cc1nc(SCC(=O)NC(=O)NCc2ccco2)c2c(-c3cccs3)csc2n1	5.0*	2	11	0	1	4
Cc1nn(C)c(C)c1-c1nccc(NCc2nc3ccccc3[nH]2)n1	5.9*	-3	-4	0	0	-4
Cc1ccc(N=c2c([N+](=O)[O-])nn(-c3ccccc3)n2O)c(Cl)c1	1	7	-2	0	nt	nt
COc1ccc(CCN(C)C2CCCN(C3CCN(C(C)=O)CC3)C2)cc1OC (stereo unspecified)	1	10	-12	0	nt	nt
Cc1cnc(N2CCN(c3ccccn3)CC2)nc1Nc1ccccc1	-1	-3	6	0	nt	nt
Cc1ccccc1NC(=O)Cn1nc(C)n2cccc2c1=O	8.6*	4	7	0	-1	-12
O=C(CC(=O)c1c[nH]c2ccccc12)c1ccccc1	2	-10	16	0	nt	nt
